Test results reported in PubChem BioAssay AID504815 (NMMLSC, 2011).
Results with a measured potency or affinity are listed apart. Activity calls are given as the source filed them.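 How the source made its calls: active means compounds with a tight curve fit, inhibition span over 25% and half-maximal concentration below 10 µM; inactive means the rest.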

The compounds below were run against Beta-adrenergic receptor kinase 1 (Homo sapiens) (UniProt P25098) (assay: Concentration-response of GRK2 aptamer binding blockers, biochemical bead flow cytometry, cherry pick 2 (AID 504815)). Conditions: biotinylated GRK2 beads, FAM-aptamer displacement; series mostly up to 33 µM; aptamer binding inhibition: at the top concentration.
Chain of Beta-adrenergic receptor kinase 1 (Homo sapiens) (P25098 whole entry, looked up): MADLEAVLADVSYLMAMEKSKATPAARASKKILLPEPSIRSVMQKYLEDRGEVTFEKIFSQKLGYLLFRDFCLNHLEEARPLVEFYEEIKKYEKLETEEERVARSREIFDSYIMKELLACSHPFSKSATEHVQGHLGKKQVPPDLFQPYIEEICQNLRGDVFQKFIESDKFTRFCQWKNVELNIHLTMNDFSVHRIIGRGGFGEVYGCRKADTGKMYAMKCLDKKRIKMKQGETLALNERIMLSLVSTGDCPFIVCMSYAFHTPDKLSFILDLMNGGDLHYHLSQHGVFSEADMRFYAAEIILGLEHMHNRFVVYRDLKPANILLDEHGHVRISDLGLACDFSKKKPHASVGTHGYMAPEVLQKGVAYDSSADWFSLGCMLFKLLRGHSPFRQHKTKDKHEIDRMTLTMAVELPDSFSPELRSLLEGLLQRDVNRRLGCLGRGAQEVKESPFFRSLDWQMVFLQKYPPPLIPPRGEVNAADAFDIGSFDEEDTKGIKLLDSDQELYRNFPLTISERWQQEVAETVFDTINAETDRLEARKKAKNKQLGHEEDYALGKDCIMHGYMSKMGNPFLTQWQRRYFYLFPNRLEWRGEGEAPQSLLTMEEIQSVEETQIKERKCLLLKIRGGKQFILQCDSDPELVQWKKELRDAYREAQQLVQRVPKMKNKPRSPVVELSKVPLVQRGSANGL

Aptamer binding inhibition, inactive:
O=C(CCS(=O)(=O)c1ccc(Br)cc1)NCc1ccc(F)cc1 79.2%
O=C(CCS(=O)(=O)c1ccc(Br)cc1)NCc1ccco1 66.6%
CCOc1ccc(NC(=O)CCS(=O)(=O)c2ccc(Br)cc2)cc1 67.8%
CCOc1ccccc1NC(=O)CCS(=O)(=O)c1ccc(Br)cc1 93.7%
O=C(CCS(=O)(=O)c1ccc(Br)cc1)Nc1ccc(Br)cc1F 69.3%
O=C(CCS(=O)(=O)c1ccc(Br)cc1)NCCc1ccccc1 66.6%
COc1ccc(CNC(=O)CCS(=O)(=O)c2ccc(Br)cc2)cc1 70.9%
COc1ccc(-c2csc3nc(-c4ccc(C)cc4)oc(=O)c23)cc1OC 76.8%
O=C(CCS(=O)(=O)c1ccc(Br)cc1)NCCc1ccc(Cl)cc1 56.4%
O=C(CCS(=O)(=O)c1ccc(Br)cc1)NC1CCCC1 60%
CCN(CC)c1ccc(NC(=O)CCS(=O)(=O)c2ccc(Br)cc2)c(C)c1 58.8%
O=C(CCS(=O)(=O)c1ccc(Br)cc1)Nc1cc(F)ccc1F 66.9%
CCc1ccccc1NC(=O)CCS(=O)(=O)c1ccc(Br)cc1 54.1%
COc1ccc(Cl)cc1NC(=O)CCS(=O)(=O)c1ccc(Br)cc1 92.7%
C#CCSc1nc2sc3c(c2c(=O)n1C)CCC3 83.5%
O=C(CCS(=O)(=O)c1ccc(Br)cc1)NCc1cccs1 84.7%
Cc1ccccc1NC(=O)CCS(=O)(=O)c1ccc(Br)cc1 41.5%
COC(=O)c1ccc(NC(=O)CCS(=O)(=O)c2ccc(Br)cc2)cc1 72.6%
CCc1ccccc1NC(=O)CCS(=O)(=O)c1ccc(OC)cc1 51.4%
COc1ccc([N+](=O)[O-])cc1NC(=O)CCS(=O)(=O)c1ccc(Br)cc1 47.6%
